# Measurements published in PubChem BioAssay (NCI).
# Compounds without any hit were thinned out: in the full panel of roughly 83,000, 20% have a hit.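 Each cell line was grown in a 96-well plate and treated with one concentration of compound for 48 hours. Values below 10 were considered active.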 The source made the active and inactive calls.
# System: NCI-H226 lung
# Assay: NCI-60 one-dose screen, 48 h (100 = growth as untreated, 0 = no growth, -100 = all killed)
# Conditions: 1 µM
row,Structure (SMILES),growth
1,CC/C(=C(\c1ccc(O)cc1)c1ccc(OCCN(C)C(=O)COCCNC(=O)Cc2ccc3c(c2)CN([C@@H]2CCC(=O)NC2=O)C3=O)cc1)c1ccccc1,77.4% (inactive)
2,CC/C(=C(\c1ccc(O)cc1)c1ccc(OCCN(C)C(=O)CCOCCNC(=O)c2ccc3c(c2)CN([C@@H]2CCC(=O)NC2=O)C3=O)cc1)c1ccccc1,87.2% (inactive)
3,CC/C(=C(/c1ccc(O)cc1)c1ccc(OCCN(C)C(=O)COCCOCCNC(=O)c2ccc3c(c2)CN([C@@H]2CCC(=O)NC2=O)C3=O)cc1)c1ccccc1,89.4% (inactive)
4,CC/C(=C(/c1ccc(O)cc1)c1ccc(OCCN(C)C(=O)CCOCCNC(=O)Cc2ccc3c(c2)CN([C@@H]2CCC(=O)NC2=O)C3=O)cc1)c1ccccc1,93.9% (inactive)
5,CC/C(=C(/c1ccc(O)cc1)c1ccc(OCCN(C)C(=O)COCCOCCNC(=O)Cc2ccc3c(c2)CN([C@@H]2CCC(=O)NC2=O)C3=O)cc1)c1ccccc1,93.8% (inactive)
6,CC/C(=C(\c1ccc(O)cc1)c1ccc(OCCNC)cc1)c1ccccc1,85.9% (inactive)
